For test [1] the following is noted: Ebola virus entry cell assay, ratio channel.
The conditions of test [2]: Ebola virus entry reporter assay, green channel fluorescence. (In general: Reporter assays use an easily measured gene product as a stand-in for the process of interest.)
Test [3] can be described thus: qHTS assay for measurement of the activity of small molecule inhibitors on Zika virus induced Caspase-3 activity in human iPSC derived neural progenitor cells (hNPCs) (AID 1224857; active = well fitted curve in the direction sought with a large enough effect; an effect the other way counts as inactive or inconclusive; also: nearly all actives have a fitted effect of over 65% in size). The settings on record: hNPCs ZIKV-induced caspase-3/7, Caspase-Glo luminescence, 6 h; series mostly up to 45.7 µM. In outline: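 hNPCs seeded 350 cells/well, cultured 16–20 h; compounds added 1 h before ZIKV (2 FFU/cell), 37 C 6 h. Caspase-Glo 3/7 luminescence after 30 min RT; % inhibition from induction scaled to uninfected (0%) and infected (100%) wells.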
For orientation: Quantitative high-throughput screening tests each substance at several concentrations.

Test [4] is described as follows: qHTS assay for measurement of the activity of small molecule inhibitors on Zika virus induced Caspase-3 activity in human astrocytoma cells (AID 1224859; active = well fitted curve in the direction sought with a large enough effect; an effect the other way counts as inactive or inconclusive). The settings on record: SNB-19 ZIKV-induced caspase-3/7, luminescence, 6 h; series mostly up to 45.7 µM. In outline: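 Luminescence read-out (Caspase-Glo 3/7, 30 min RT) of caspase activity in SNB-19 cells infected 6 h with ZIKV, 2 FFU/cell, after 1 h compound pretreatment; % inhibition from induction normalised to uninfected (0%) and infected (100%) wells.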

Test [5] is described as follows: qHTS assay to identify small molecule inhibitors of chordoma cells - UCH-1 (AID 1259355; active = well fitted curve in the direction sought with a large enough effect; an effect the other way counts as inactive or inconclusive; also: nearly all actives have a fitted effect of over 55% in size). The settings on record: UCH-1 chordoma viability, CellTiter-Glo, 48 h, combination; series mostly up to 46.1 µM. The essentials:
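Seed 800 cells per well; incubate overnight at 37 C, 5% CO2. Add test compounds (15 concentrations), then the auranofin–topoisomerase-agent combination. Incubate 48hr, add CellTiter-Glo, wait 30min, read luminescence.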

Test [6] in a line: qHTS assay to identify small molecule inhibitors of chordoma cells - UCH-2 (AID 1259356; active = well fitted curve in the direction sought with a large enough effect; an effect the other way counts as inactive or inconclusive). The settings on record: UCH-2 chordoma viability, CellTiter-Glo ATP luminescence, 48 h; series mostly up to 46.1 µM.

Records with an inconclusive call do not appear. Entries that show only a call come without a potency. For part of these data: Measured potencies and affinities stand elsewhere. The source made the active and inactive calls. Numbered stars: 1 amine (or outer) side, 2 acyl side, 3 side chain; on linkers, the order of the positions; unused ones are H or OH. Bridge positions count the residues as written; N and C are the ends. Square brackets hold non-standard residues; d marks the D form. Peptide text beside a SMILES is read from it. I, II: the chains in the order shown. Actinocin(9to1) = Cc1c2oc3c(C)ccc(C(=O)[*:1])c3nc-2c(C(=O)[*:2])c(N)c1=O; NMeV = CN[C@H](C(=O)O)C(C)C; Sar = CNCC(=O)O

One may read the AC50 as the concentration at which the activity in the assay is half-maximal.

`CCOC(=O)Nc1ccc2c(c1)N(C(=O)CCN1CCOCC1)c1ccccc1S2`: the outcome in test [1] was inactive. Regarding `CC(=O)O[C@]1(C(C)=O)CC[C@H]2[C@@H]3C=C(C)C4=CC(=O)CC[C@]4(C)[C@H]3CC[C@@]21C`, the result in test [1] was inactive.

For the compound `O[C@@H](c1cc(C(F)(F)F)nc2c(C(F)(F)F)cccc12)[C@H]1CCCCN1`, the AC50 in test [1] was 5.62 µM (active). In the case of `COc1cc(NC(C)CCCN)c2ncccc2c1` (centres undefined), the result in test [1] was inactive. Regarding `CCOC(=O)C1(c2ccccc2)CCN(CCC(C#N)(c2ccccc2)c2ccccc2)CC1`, the outcome in test [2] and in test [4] was inactive. Moreover, the AC50 in test [1] was 14.1 µM (active). Further, the Potency entry in test [3], in test [5] and in test [6] was “inactive” throughout. Take `CN1CCN(CCCN2c3ccccc3Sc3ccc(C(F)(F)F)cc32)CC1`: the AC50 in test [1] is 3.98 µM (active).

On to `CC(=O)Oc1ccccc1C(=O)Nc1ncc([N+](=O)[O-])s1`, for which, in test [1], the outcome was inactive. `C=C1CC[C@@]2(O)[C@H]3Cc4ccc(O)c5c4[C@@]2(CCN3CC2CC2)[C@H]1O5`: the call in test [2], in test [1] and in test [4] was inactive. Besides, the Potency entry in test [5] and in test [6] was “inactive” each time.

Turning to `COC(c1ccccc1)(c1ccccc1)[C@H](Oc1nc(C)cc(C)n1)C(=O)O`, in test [1], the result was inactive. With `CCCNCC(O)COc1ccccc1C(=O)CCc1ccccc1` (centres undefined), the AC50 in test [1] is 8.91 µM (active).

For the compound `NNCCc1ccccc1`, the outcome in test [1] was inactive.

For the compound `CCC[C@H](N[C@@H](C)C(=O)N1[C@H](C(=O)O)C[C@@H]2CCCC[C@@H]21)C(=O)OCC`, the result in test [1] was inactive. In the case of `COc1ccc(Cl)cc1C(=O)NCCc1ccc(S(=O)(=O)NC(=O)NC2CCCCC2)cc1`, the outcome in test [1] was inactive. Same read-out and setting: the value for `C=C(CC)C(=O)c1ccc(OCC(=O)O)c(Cl)c1Cl` was “inactive”; that for `Cc1c2oc3c(C)ccc(C(=O)N[C@@H]4C(=O)N[C@H](C(C)C)C(=O)N5CCC[C@H]5C(=O)N(C)CC(=O)N(C)[C@@H](C(C)C)C(=O)O[C@@H]4C)c3nc-2c(C(=O)N[C@@H]2C(=O)N[C@H](C(C)C)C(=O)N3CCC[C@H]3C(=O)N(C)CC(=O)N(C)[C@@H](C(C)C)C(=O)O[C@@H]2C)c(N)c1=O` (I: T[dV]P[Sar][NMeV] / II: T[dV]P[Sar][NMeV]; ester I:1-I:C, II:1-II:C; linker I:N-II:N via Actinocin(9to1)) was “inactive”.

Source of the values: PubChem BioAssay (NCATS).
